# Measured values as given in the supplement of paper PMC12645437, “Orthogonal IMiD-Degron Pairs Induce Selective Protein Degradation in Cells” (ACS Chemical Biology, 2025).
# In all, about 8,300 sequences were measured (“log2 fold change of degron read counts, EGFP-low vs EGFP+ sorted cells (limma voom), compound-induced degradation”: median about -1.1, highest 2% from about 3.2 on). The entries come from a sample that favours the highest values as a whole.
# T1: CRBN, Q96SW2
# T1 chain: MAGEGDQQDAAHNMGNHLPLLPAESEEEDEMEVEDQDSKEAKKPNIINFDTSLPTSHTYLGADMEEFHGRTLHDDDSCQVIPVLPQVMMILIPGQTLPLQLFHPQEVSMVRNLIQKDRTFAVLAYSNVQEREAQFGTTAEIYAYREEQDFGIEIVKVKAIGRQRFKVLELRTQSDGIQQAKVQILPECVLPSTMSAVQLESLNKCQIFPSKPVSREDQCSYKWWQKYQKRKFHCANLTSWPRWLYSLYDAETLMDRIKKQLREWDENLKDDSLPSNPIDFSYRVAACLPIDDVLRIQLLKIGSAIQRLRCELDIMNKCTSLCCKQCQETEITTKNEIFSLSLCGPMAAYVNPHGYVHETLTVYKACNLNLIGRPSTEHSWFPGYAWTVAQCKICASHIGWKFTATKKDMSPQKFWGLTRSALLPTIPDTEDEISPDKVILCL
# B1: 46F_47L_49P_50I_52G_53R_54G_55F_67L_, Q9UKT9 (peptide)
# chain: FLCPICGRGFTQKGNLLRHIKL
# B2: 46F_47G_49P_50I_52G_53A_54H_55F_67L_, Q9UKT9 (peptide)
# chain: FGCPICGAHFTQKGNLLRHIKL
# B3: 46F_47F_49P_50I_52G_53A_54H_55F_67L_, Q9UKT9 (peptide)
# chain: FFCPICGAHFTQKGNLLRHIKL
# B4: 46F_47W_49P_50I_52G_53A_54H_55F_67L_, Q9UKT9 (peptide)
# chain: FWCPICGAHFTQKGNLLRHIKL
# B5: 46F_47A_49P_50I_52G_53A_54H_55F_67L_, Q9UKT9 (peptide)
# chain: FACPICGAHFTQKGNLLRHIKL
# B6: 46F_47Q_49P_50I_52G_53A_54H_55F_67L_, Q9UKT9 (peptide)
# chain: FQCPICGAHFTQKGNLLRHIKL
# B7: 46F_47V_49P_50I_52G_53A_54H_55F_67L_, Q9UKT9 (peptide)
# chain: FVCPICGAHFTQKGNLLRHIKL
# B8: 46F_47S_49P_50I_52G_53A_54H_55F_67L_, Q9UKT9 (peptide)
# chain: FSCPICGAHFTQKGNLLRHIKL
# B9: 46F_47C_49P_50I_52G_53A_54H_55F_67L_, Q9UKT9 (peptide)
# chain: FCCPICGAHFTQKGNLLRHIKL
# B10: 46F_47Y_49P_50I_52G_53A_54H_55F_67L_, Q9UKT9 (peptide)
# chain: FYCPICGAHFTQKGNLLRHIKL
# B11: 46F_47E_49E_50Q_52G_53A_54D_55F_67L_, Q9UKT9 (peptide)
# chain: FECEQCGADFTQKGNLLRHIKL
# B12: 46F_47W_49P_50V_52G_53A_54L_55F_67L_, Q9UKT9 (peptide)
# chain: FWCPVCGALFTQKGNLLRHIKL
# B13: 46F_47Y_49E_50I_52G_53R_54E_55F_67L_, Q9UKT9 (peptide)
# chain: FYCEICGREFTQKGNLLRHIKL
# B14: 46F_47G_49P_50I_52G_53H_54W_55F_67L_, Q9UKT9 (peptide)
# chain: FGCPICGHWFTQKGNLLRHIKL
# B15: 46F_47F_49E_50V_52G_53A_54N_55F_67L_, Q9UKT9 (peptide)
# chain: FFCEVCGANFTQKGNLLRHIKL
# B16: 46F_47Y_49E_50V_52G_53A_54N_55F_67L_, Q9UKT9 (peptide)
# chain: FYCEVCGANFTQKGNLLRHIKL
# B17: 46F_47M_49E_50V_52G_53A_54N_55F_67L_, Q9UKT9 (peptide)
# chain: FMCEVCGANFTQKGNLLRHIKL
# B18: 46F_47Q_49E_50V_52G_53A_54N_55F_67L_, Q9UKT9 (peptide)
# chain: FQCEVCGANFTQKGNLLRHIKL
# B19: 46F_47N_49E_50V_52G_53A_54N_55F_67L_, Q9UKT9 (peptide)
# chain: FNCEVCGANFTQKGNLLRHIKL
# B20: 46F_47E_49E_50V_52G_53A_54N_55F_67L_, Q9UKT9 (peptide)
# chain: FECEVCGANFTQKGNLLRHIKL
# B21: 46F_47H_49E_50V_52G_53A_54N_55F_67L_, Q9UKT9 (peptide)
# chain: FHCEVCGANFTQKGNLLRHIKL
# B22: 46F_47T_49E_50V_52G_53A_54N_55F_67L_, Q9UKT9 (peptide)
# chain: FTCEVCGANFTQKGNLLRHIKL
# B23: 46F_47V_49E_50V_52G_53A_54N_55F_67L_, Q9UKT9 (peptide)
# chain: FVCEVCGANFTQKGNLLRHIKL
# B24: 46F_47W_49E_50V_52G_53A_54N_55F_67L_, Q9UKT9 (peptide)
# chain: FWCEVCGANFTQKGNLLRHIKL
# B25: 46F_47L_49E_50V_52G_53A_54N_55F_67L_, Q9UKT9 (peptide)
# chain: FLCEVCGANFTQKGNLLRHIKL
# B26: 46F_47I_49E_50V_52G_53A_54N_55F_67L_, Q9UKT9 (peptide)
# chain: FICEVCGANFTQKGNLLRHIKL
# B27: 46F_47H_49N_50I_52G_53A_54H_55F_67L_, Q9UKT9 (peptide)
# chain: FHCNICGAHFTQKGNLLRHIKL
# B28: 46F_47G_49P_50I_52G_53H_54Q_55F_67L_, Q9UKT9 (peptide)
# chain: FGCPICGHQFTQKGNLLRHIKL
# Molecular target: T1, CRBN, Q96SW2
# Test: log2 fold change of degron read counts, EGFP-low vs EGFP+ sorted cells (limma voom), compound-induced degradation; higher = more compound-induced degradation of the degron-EGFP fusion; degrons are variants of IKZF1/3 zinc finger 2; compound dose not given here
# Settings: Jurkat, 18 h
# [1] = compound: compound 19 (5-tert-butyl-thalidomide)
# [2] = compound: compound 22 (5-morpholino-thalidomide)
# [3] = compound: compound 33 (diphenyl IMiD analogue)
# 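Also: pooled lentiviral library of zinc finger degron-EGFP fusions in mCherry-positive Jurkat cells, FACS-sorted after compound exposure, with degron abundance counted by next-generation sequencing.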
Sequence,log2 fold change of degron read counts [1],log2 fold change of degron read counts [2],log2 fold change of degron read counts [3],log2 fold change of degron read counts (compound: thalidomide)
B1,-1.58,-1.94,-0.785,-0.724
B2,2.89,1.31,1.51,0.333
B3,2.66,2.83,1.81,0.615
B4,2.66,3.51,1.81,0.881
B5,3.08,1,0.948,0.563
B6,0.0422,1.5,1.32,3.32
B7,-0.217,2.12,1.37,2.41
B8,2.35,1.14,1.5,1.13
B9,1.94,0.949,1.85,1.24
B10,3.12,3.56,2.1,0.702
B11,-3.85,-4.35,-2.06,-2.36
B12,1.3,2.3,1.77,0.113
B13,-0.515,-1.07,-0.325,-1.93
B14,-1.35,-2.19,-1.6,-1.77
B15,2.83,3.44,1.84,1.47
B16,3.26,3.88,2.56,1.5
B17,-0.728,0.197,2.72,1.11
B18,0.104,1.29,1.34,3.56
B19,2.09,0.096,-0.251,-0.321
B20,-0.492,-1.03,2.04,2.31
B21,0.846,0.806,-0.028,-0.545
B22,-0.297,1.72,1.21,2.03
B23,-0.0108,2.6,2.09,2.74
B24,3.33,3.86,2.16,1.61
B25,-0.0798,-0.418,0.939,1.25
B26,-0.804,2.54,2.03,2.44
B27,0.23,-0.286,-0.308,-1.49
B28,-1.23,-2.85,-2.17,-2.38
